Where “and” joins values, the source holds several entries; their conditions need not be identical. Equal entries are not always repeated. This is part of a sample that, as a whole, favours compounds with a hit. Of some 79,000 tested, about 15% had one in any assay. Unmarked numbers belong to inactive results. Calls of active or inactive are those of the source. Cut-off read from the data, not from the text of the source: active = growth inhibition above about 70%; inactive = the rest.
Legend:
[1] = NCI Yeast Anticancer Drug Screen. Data for the rad50 strain (AID 155);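 note: 0% = growth of vehicle-only cultures of the same strain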; settings: S. cerevisiae rad50 strain growth inhibition, stronger effect = higher value
Procedure, shortened: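 A DNA repair-deficient yeast mutant serves as the test organism; compound-induced growth inhibition is calculated against vehicle-treated cells.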

[2] = NCI Yeast Anticancer Drug Screen. Data for the mec2-1 strain (AID 157); settings: S. cerevisiae mec2-1 strain, stronger effect = higher value
Procedure, shortened: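 Each compound was tested on mec2-1 yeast, a strain altered in DNA damage repair or cell cycle control. Growth inhibition is reported relative to vehicle.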

[3] = NCI Yeast Anticancer Drug Screen. Data for the sgs1 mgt1 strain (AID 161);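 note: 0% = growth of cultures given vehicle only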; settings: S. cerevisiae sgs1 mgt1 strain, stronger effect = higher value
Procedure, shortened: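 Test agents were incubated with a DNA-repair-mutant yeast strain. Growth was then read and compared against vehicle-treated controls.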

[4] = NCI Yeast Anticancer Drug Screen. Data for the cln2 rad14 strain (AID 165);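 note: 0% = growth equal to vehicle treated cultures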; settings: S. cerevisiae cln2 rad14 strain, stronger effect = higher value
Procedure, shortened: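 Test compounds were added to cln2 rad14 yeast cultures; inhibition of growth was then determined by comparison with vehicle treatment.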

[5] = NCI Yeast Anticancer Drug Screen. Data for the bub3 strain (AID 167); settings: S. cerevisiae bub3 mutant strain, stronger effect = higher value
Procedure, shortened: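 Inhibition values come from growth of compound-treated mutant yeast normalised to vehicle-treated controls.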

[6] = NCI Yeast Anticancer Drug Screen. Data for the mlh1 rad18 strain (AID 175); settings: S. cerevisiae mlh1 rad18 strain growth inhibition, stronger effect = higher value
Procedure, shortened: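 Inhibition values reflect reduced growth of mutant yeast versus vehicle-treated controls following compound exposure; the mutations affect DNA damage repair.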

[7] = at 5.0 µM (retest, dose inferred, filed as 0.5)
[8] = at 50.0 µM (retest, dose inferred, filed as 5.0)

Structure (SMILES)	growth inhibition [1, 7]	growth inhibition [1, 8]	growth inhibition ([1]; at 50.0 µM)	growth inhibition [2, 7]	growth inhibition [2, 8]	growth inhibition ([2]; at 50.0 µM)	growth inhibition [3, 7] [%]	growth inhibition [3, 8]	growth inhibition ([3]; at 50.0 µM)	growth inhibition [4, 7]	growth inhibition [4, 8]	growth inhibition ([4]; at 50.0 µM)	growth inhibition [5, 7]	growth inhibition [5, 8]	growth inhibition ([5]; at 50.0 µM)	growth inhibition [6, 7]	growth inhibition [6, 8]	growth inhibition ([6]; at 50.0 µM)
Nc1ncnc2c1c(-c1ccccc1)cn2-c1ccc(Br)cc1	23%	38%	43.1%	16%	43%	21.7%	47	80% (active)	94% (active)	13%	44%	28.1%	3%	37%	-1.8%	14%	58%	58.9%
CC(O)CCCOC(c1ccccc1)(c1ccccc1)c1ccccc1 (stereo unspecified)	19%	97% (active)	86.5% (active)	9%	97% (active)	83.8% (active)	17	95% (active)	80.8% (active)	15%	94% (active)	82.7% (active)	28%	93% (active)	80.5% (active)	19%	96% (active)	84.4% (active)
COC(=O)c1ccccc1NC(=S)NN(C)C	13%	20%	-0.25%	7%	17%	-14.3%	-5	16%	-8.9%	9%	11%	18.2%	-20%	36%	3.85%	16%	28%	-2%
COc1cc(-c2oc(C=Nc3ccccc3)c([N+](=O)[O-])c2-c2ccc(O)c(OC)c2)ccc1O	22%	32%	34.1%	–	–	–	-14	74% (active)	31.4%	7%	74% (active)	-18.1%	5%	91% (active)	-16.8%	25%	61%	1.65%
CC1CCC2(C)C(CC=C(C=O)C2(O)C=O)C12CO2 (stereo unspecified)	99% (active)	99% (active)	93.4% (active)	99% (active)	99% (active)	95.3% (active)	–	–	–	99% (active)	99% (active)	92.9% (active)	99% (active)	54%	93.8% (active)	99% (active)	99% (active)	93.5% (active)
CSc1ccccc1C(=O)O	–	–	-0.25% and -1.5% and -11%	–	–	-1.9% and -7.55% and 25.9%	–	–	-10.4% and -1.2% and 31.2%	–	–	-32.9% and -15.8% and 17.3%	–	–	-30.5% and -6.5% and -34%	–	–	-7.45% and -1.95% and -8.9%
CC(C)(N)COB(c1ccccc1)c1ccccc1	–	–	–	-5%	99% (active)	99.8% (active)	-1	99% (active)	99.8% (active)	0%	99% (active)	99.5% (active)	-4%	98% (active)	99.8% (active)	-7%	99% (active)	99.5% (active)
OC(c1ccccc1)C(O)c1ccccc1 (stereo unspecified)	–	–	5.85% and 22.8% and 24.1%	–	–	-4.45% and -6.3% and 14.8%	–	–	4.4% and 1.85% and 11.1%	–	–	-9.15% and -19.2% and 9.15%	–	–	9.4% and 11.6% and 15.7%	–	–	20.1% and 11.9% and 2.4%
CCCCOC(=O)C#CC(=O)OCCCC	-144%	-114%	99.6% (active)	–	–	–	-64	-40%	99.3% (active)	-58%	-65%	99.2% (active)	-69%	-71%	99.3% (active)	-146%	-105%	99.2% (active)
Cc1ccc(S(=O)(=O)N/N=C/Cc2ccccc2)cc1	–	–	–	-13%	98% (active)	7%	3	98% (active)	79.8% (active)	-3%	95% (active)	11.6%	-5%	97% (active)	12.1%	28%	98% (active)	85.3% (active)
NCC(CS)C(=O)NC(CS)C(=O)NC(CS)C(=O)NCCNc1ccc(NCCNC(=O)C(CS)NC(=O)C(CS)NC(=O)C(CN)CS)c2c1C(=O)c1c(O)ccc(O)c1C2=O (stereo unspecified)	–	–	–	34%	85% (active)	70.8% (active)	36	82% (active)	72% (active)	23%	84% (active)	65.7%	36%	58%	65%	40%	75% (active)	53.9%
